A number with no mark means an inactive call. Records with an inconclusive call do not appear. Activity calls are given as the source filed them. Calls follow the shape of the dose curve; as a rule, active = well fitted curve in the direction sought with a large enough effect; inconclusive = small, poorly fitted or top-dose-only effect, or another doubt; inactive = no such curve, though single readings can be large; an effect the other way counts as inactive or inconclusive.

Cytochrome P450 3A4 (Homo sapiens), sequence (P08684 whole entry, looked up): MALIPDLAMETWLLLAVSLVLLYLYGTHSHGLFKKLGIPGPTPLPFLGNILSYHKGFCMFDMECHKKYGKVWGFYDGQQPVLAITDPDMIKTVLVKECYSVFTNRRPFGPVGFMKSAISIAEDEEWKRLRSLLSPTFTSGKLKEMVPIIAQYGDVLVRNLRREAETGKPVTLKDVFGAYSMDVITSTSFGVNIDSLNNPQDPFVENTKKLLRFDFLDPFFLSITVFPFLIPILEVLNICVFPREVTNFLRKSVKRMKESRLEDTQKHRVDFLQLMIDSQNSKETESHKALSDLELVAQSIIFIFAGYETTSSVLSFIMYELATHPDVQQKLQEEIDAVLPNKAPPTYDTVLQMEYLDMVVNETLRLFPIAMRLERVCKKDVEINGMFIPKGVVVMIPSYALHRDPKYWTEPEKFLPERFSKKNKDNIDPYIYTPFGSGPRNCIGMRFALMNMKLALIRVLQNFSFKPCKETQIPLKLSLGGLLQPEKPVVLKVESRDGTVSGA

The first assay addresses Cytochrome P450 3A4 (Homo sapiens) (UniProt P08684). As to the kind of experiment: qHTS Assay for Inhibitors and Substrates of Cytochrome P450 3A4 (AID 884). Also: potency is read from the fitted curve at half-maximal effect; nearly all actives have a fitted effect of over 50% in size. To be noted: recombinant CYP3A4, Luciferin-PPXE luminescence; series mostly up to 57.1 µM; activity change, negative = inhibition: at the top concentration. The method, boiled down:
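Luminescent readout of luciferin produced by CYP3A4 (20 nM) dealkylation of Luciferin-PPXE, 25 uM (its KM). NADPH-driven reaction ran 60 min at RT after 10 min compound preincubation; data scaled to 57 uM ketoconazole as 100% inhibition.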
`CCCC[C@@H]1C[C@H]1C(NC(=O)c1cccnc1)c1ccc(Cl)cc1` (stereo not given in full): the Potency is 0.0794 µM (active).

On to `C[C@@H](C(=O)NCCF)[C@H]1C[C@]1(C)[C@H](NC(=O)OCc1ccccc1)c1ccccc1`, for which the Potency is 3.98 µM (active).

Consider `C[C@@H](C(=O)Nc1ccc2ccccc2c1)[C@@H]1C[C@@]1(C)[C@@H](NC(=O)OCc1ccccc1)c1ccccc1`, for which the Potency is 7.94 µM (active).

For `O=C(NCCc1c[nH]c2ccccc12)[C@@H]1C[C@H]1[C@@H](NP(=O)(c1ccccc1)c1ccccc1)c1ccccc1`, the Potency is 1.26 µM (active).

Consider `O=C(N[C@@H](c1ccccc1)[C@@H]1C[C@H]1C(=O)NCc1ccccn1)OCc1ccccc1`, for which the Potency was 6.31 µM (active).

For `COC(=O)[C@@]1(Cc2ccccc2)[C@H]2c3cc(C(=O)N4CCCC4)n(Cc4ccc(C)o4)c3C[C@H]2CN1C(=O)c1ccccc1`, the Potency was 2 µM (active).

Turning to `CCCc1cc2c(n1CCc1ccc(Cl)cc1)C(C)C1CN(C(=O)c3ccccc3)C(C)(C(=O)OC)C21` (stereo not given), the Potency was 5.01 µM (active).

`O=C(NCCc1c[nH]c2ccccc12)[C@H]1C[C@@H]1[C@H](NP(=O)(c1ccccc1)c1ccccc1)c1ccccc1`: the Potency is 1.58 µM (active).

For another assay the target is unchanged. Briefly: qHTS Assay for Activators of Cytochrome P450 3A4 (AID 885). Also: nearly all actives have a fitted effect of over 65% in size. To be noted: recombinant CYP3A4, Luciferin-PPXE luminescence, 60 min; series mostly up to 57.1 µM; activity change, positive = activation: at the top concentration. A digest of the protocol: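 CYP3A4 activity: Luciferin-PPXE O-dealkylation, 25uM substrate, 200mM KPO4, RT throughout. Read-out is luciferase luminescence; higher values reflect activation.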
Regarding `CCCC[C@@H]1C[C@H]1C(NC(=O)c1cccnc1)c1ccc(Cl)cc1` (stereo not given in full), the “activity change, positive = activation” value is -78.6%.

In the case of `COC(=O)[C@@H]1C[C@H]1[C@@H](NC(=O)c1cc(C)nn1C)c1ccccc1`, the “activity change, positive = activation” value was -67.9%.

As for `COC(=O)[C@@H]1C[C@H]1[C@@H](NC(=O)c1cc(C)on1)c1ccccc1`, the “activity change, positive = activation” value is -49.5%.

Consider `C[C@@H](C(=O)Nc1ccc2ccccc2c1)[C@@H]1C[C@@]1(C)[C@@H](NC(=O)c1ccncc1Cl)c1ccccc1`, for which the “activity change, positive = activation” value is -85.6%.

Turning to `CCCC/C=C/C(NC(=O)c1ccco1)c1ccccc1` (stereo not given), the “activity change, positive = activation” value was -45.7%.

As to `COC(=O)[C@@]1(Cc2ccc(OC)cc2)[C@H]2c3cc(C(=O)N4CCCC4)n(Cc4ccc(Cl)c(C(F)(F)F)c4)c3C[C@H]2CN1C(=O)c1ccccc1`, the “activity change, positive = activation” value is -50.5%.

In the case of `C[C@@]1(C(NC(=O)Cc2ccccc2)c2ccc(-c3ccccc3)cc2)C[C@H]1C1CCCCC1` (stereo not given in full), the “activity change, positive = activation” value is -39.4%.

On to `O=C(NCc1nc2ccccc2[nH]1)[C@H]1C[C@@H]1[C@H](NP(=O)(c1ccccc1)c1ccccc1)c1ccccc1`, for which the “activity change, positive = activation” value is -56.2%.

On to `CC1=C(C(=O)OCc2ccccc2)C(c2ccc([N+](=O)[O-])cc2)NC(=O)N1CCCCCC(=O)O` (stereo not given), for which the “activity change, positive = activation” value was -48%.

As for `COCC1C2CC[C@H]3C(OCc4ccc(F)cc4C(F)(F)F)OC[C@]4(C)[C@H]3C2=C(CN4C(=O)OC(C)(C)C)[C@H](C)C1COC` (stereo not given in full), the “activity change, positive = activation” value was -64.7%.

On to `CCCCCC1=C2CNC(C)(C(=O)OC)C=C2C(C)C1=O` (stereo not given), for which the “activity change, positive = activation” value was -63.8%.

As for `C[C@@H](C(=O)NCCF)[C@H]1C[C@]1(C)[C@H](NC(=O)OCc1ccccc1)c1ccccc1`, the “activity change, positive = activation” value is -92.3%.

On to `COC(=O)[C@@H]1C[C@H]1[C@@H](NC(=O)c1cccnc1)c1ccccc1`, for which the “activity change, positive = activation” value was -92%.

On to `COC(=O)[C@H]1C[C@@H]1[C@H](NC(=O)Oc1ccc(F)cc1)c1ccccc1`, for which the “activity change, positive = activation” value was -97.8%.

As to `COC(=O)C1CC1C(NC(=O)[C@H]1CCCCN1)c1ccccc1` (stereo not given in full), the “activity change, positive = activation” value is -72%.

For the compound `O=C(NCc1cc(F)cc2c1OCCO2)[C@H]1C[C@@H]1[C@H](NP(=O)(c1ccccc1)c1ccccc1)c1ccccc1`, the “activity change, positive = activation” value was -56.1%.

Take `CCCCCC1=C2CNC(CCC)(C(=O)OC)C=C2C(C)C1=O` (stereo not given): the “activity change, positive = activation” value is -81.2%.

`C[C@@H](C(=O)Nc1ccc2ccccc2c1)[C@@H]1C[C@@]1(C)[C@@H](NS(=O)(=O)c1ccc2ccccc2c1)c1ccccc1`: the “activity change, positive = activation” value is -44.2%.

With `C[C@@]1(C(NC(=O)c2cccs2)c2ccc(-c3ccccc3)cc2)C[C@H]1C1CCCCC1` (stereo not given in full), the “activity change, positive = activation” value is -43.7%.

On to `C[C@@H](C(=O)Nc1ccc2ccccc2c1)[C@@H]1C[C@@]1(C)[C@@H](NC(=O)OCc1ccccc1)c1ccccc1`, for which the “activity change, positive = activation” value is -73.3%.

On to `O=C(NCCc1c[nH]c2ccccc12)[C@@H]1C[C@H]1[C@@H](NP(=O)(c1ccccc1)c1ccccc1)c1ccccc1`, for which the “activity change, positive = activation” value was -94.9%.

On to `COC(=O)[C@@H]1C[C@H]1[C@@H](NC(=O)c1cnccn1)c1ccccc1`, for which the “activity change, positive = activation” value was -35%.

With `C#CCCCC(=S)Nc1ccccc1`, the “activity change, positive = activation” value was -55.1%.

Take `CCCC/C=C/C(NC(=O)C(C)(C)C)c1ccccc1` (stereo not given): the “activity change, positive = activation” value is -77.6%.

With `O=C(N[C@@H](c1ccccc1)[C@@H]1C[C@H]1C(=O)NCc1ccccn1)OCc1ccccc1`, the “activity change, positive = activation” value was -63.3%.

For the compound `COC(=O)C1(C)C=C2C(=C(c3ccccc3)C(=O)C2C)CN1` (stereo not given), the “activity change, positive = activation” value is -78.6%.

As to `C[C@H](CO)NC(=O)[C@H]1C[C@@H]1[C@H](NP(=O)(c1ccccc1)c1ccccc1)c1ccccc1`, the “activity change, positive = activation” value was -50.1%.

The values above are taken from PubChem BioAssay (NCATS).
